Source: PubChem BioAssay (NCATS)
Inconclusive results are not listed. The source made the active and inactive calls. The call rests on the fitted dose curve; in most records, active means well fitted curve in the direction sought with a large enough effect; inconclusive means small, poorly fitted or top-dose-only effect, or another doubt; inactive means no such curve, though single readings can be large; an effect the other way counts as inactive or inconclusive.

Columns and labels:
[1] = Quantitative High-Throughput drug screen in 47 multiple myeloma cell lines against the NCATS MIPE library collection: Karpas417_ECACC cell viability assay (AID 1918961); conditions: Karpas417 myeloma viability, CellTiter-Glo ATP luminescence, 48 h; viability (% of DMSO): at 45.8 µM (top of the series)
Method in brief: (§1)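 CellTiter-Glo ATP luminescence gave viability after 48 h compound treatment at 37C of 500 multiple myeloma cells per well. Normalisation used DMSO-only wells as 100% and media-only wells as 0% viability; primary qHTS of approved and investigational drugs.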

[2] = Quantitative High-Throughput drug screen in 47 multiple myeloma cell lines against the NCATS MIPE library collection: JIM3_ECACC cell viability assay (AID 1918963; further: nearly all actives have a fitted effect of over 35% in size)
Method in brief: (§2)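 Myeloma cells (500 per well) were exposed to MIPE 4.0 compounds by pin transfer and incubated 48 hours at 37C, 5% CO2. Viability was read as ATP by CellTiter-Glo luminescence, normalised to DMSO (100%) and media-only (0%) wells.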

[3] = Quantitative High-Throughput drug screen in 47 multiple myeloma cell lines against the NCATS MIPE library collection: JIM1_ECACC cell viability assay (AID 1918964)
Method in brief: (§3)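 We plated 500 myeloma cells per well, pinned in MIPE 4.0 compounds, and incubated for 48 hours at 37C. ATP was then quantified with CellTiter-Glo, with DMSO and media-only wells defining 100% and 0%.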

[4] = Quantitative High-Throughput drug screen in 47 multiple myeloma cell lines against the NCATS MIPE library collection: INA6_PLB cell viability assay (AID 1918965; further: nearly all actives have a fitted effect of over 55% in size)
Method in brief: as §1

[5] = Quantitative High-Throughput drug screen in 47 multiple myeloma cell lines against the NCATS MIPE library collection: JJN3_DSMZ cell viability assay (AID 1918966; further: nearly all actives have a fitted effect of over 50% in size)
Method in brief: as §3

[6] = Quantitative High-Throughput drug screen in 47 multiple myeloma cell lines against the NCATS MIPE library collection: H1112_PLB cell viability assay (AID 1918967; further: nearly all actives have a fitted effect of over 30% in size)
Method in brief: as §3

[7] = Quantitative High-Throughput drug screen in 47 multiple myeloma cell lines against the NCATS MIPE library collection: Karpas25_ECACC cell viability assay (AID 1918968; further: nearly all actives have a fitted effect of over 35% in size)
Method in brief: as §3

[8] = Quantitative High-Throughput drug screen in 47 multiple myeloma cell lines against the NCATS MIPE library collection: KMS27_JCRB cell viability assay (AID 1918970); conditions: KMS27 myeloma cells, CellTiter-Glo ATP viability, 48 h; viability (% of DMSO): at 45.8 µM (top of the series); further: nearly all actives have a fitted effect of over 30% in size
Method in brief: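 Luminescent ATP read-out (CellTiter-Glo, 5 min at room temperature) after 48 h compound exposure of 500 KMS27_JCRB cells per well; DMSO wells define full viability and media-only wells zero.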

[9] = Quantitative High-Throughput drug screen in 47 multiple myeloma cell lines against the NCATS MIPE library collection: KMS12BM_JCRB cell viability assay (AID 1918971); further: nearly all actives have a fitted effect of over 35% in size
Method in brief: (§4)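 Myeloma cell lines, 500 cells per well, exposed to MIPE 4.0 library compounds for 48 h at 37C, 5% CO2. Viability from ATP by CellTiter-Glo luminescence; normalised to DMSO (100%) and media-only (0%) wells.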

[10] = Quantitative High-Throughput drug screen in 47 multiple myeloma cell lines against the NCATS MIPE library collection: KMS12PE_JCRB cell viability assay (AID 1918972); further: nearly all actives have a fitted effect of over 30% in size
Method in brief: as §1

[11] = Quantitative High-Throughput drug screen in 47 multiple myeloma cell lines against the NCATS MIPE library collection: KMS20_JCRB cell viability assay (AID 1918973); further: nearly all actives have a fitted effect of over 45% in size
Method in brief: as §3

[12] = Quantitative High-Throughput drug screen in 47 multiple myeloma cell lines against the NCATS MIPE library collection: KMS26_JCRB cell viability assay (AID 1918975); further: nearly all actives have a fitted effect of over 45% in size
Method in brief: as §4

[13] = Quantitative High-Throughput drug screen in 47 multiple myeloma cell lines against the NCATS MIPE library collection: MMM1_PLB cell viability assay (AID 1918976); further: nearly all actives have a fitted effect of over 35% in size
Method in brief: (§5)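 ATP-based CellTiter-Glo luminescence after 48 h drug exposure (37 °C, 5% CO2) of 500 myeloma cells per well. DMSO-only wells set 100% viability, media-only wells 0%; MIPE 4.0 library added by pin tool.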

[14] = Quantitative High-Throughput drug screen in 47 multiple myeloma cell lines against the NCATS MIPE library collection: NCIH929_DSMZ cell viability assay (AID 1918978); further: nearly all actives have a fitted effect of over 35% in size
Method in brief: as §5

[15] = Quantitative High-Throughput drug screen in 47 multiple myeloma cell lines against the NCATS MIPE library collection: OCIMY1_PLB cell viability assay (AID 1918979); further: nearly all actives have a fitted effect of over 35% in size
Method in brief: as §5

[16] = Quantitative High-Throughput drug screen in 47 multiple myeloma cell lines against the NCATS MIPE library collection: MM1S_ATCC cell viability assay (AID 1918980); further: nearly all actives have a fitted effect of over 45% in size
Method in brief: as §5

[17] = Quantitative High-Throughput drug screen in 47 multiple myeloma cell lines against the NCATS MIPE library collection: MM1R_ATCC cell viability assay (AID 1918981); further: nearly all actives have a fitted effect of over 35% in size
Method in brief: as §5

[18] = Quantitative High-Throughput drug screen in 47 multiple myeloma cell lines against the NCATS MIPE library collection: MOLP8_DSMZ cell viability assay (AID 1918977); further: nearly all actives have a fitted effect of over 45% in size
Method in brief: as §5

[19] = Quantitative High-Throughput drug screen in 47 multiple myeloma cell lines against the NCATS MIPE library collection: KHM11_PLB cell viability assay (AID 1918962); further: nearly all actives have a fitted effect of over 35% in size
Method in brief: as §2

[20] = Quantitative High-Throughput drug screen in 47 multiple myeloma cell lines against the NCATS MIPE library collection: KMS21BM_JCRB cell viability assay (AID 1918974); conditions: ATP luminescence, 48 h; viability: at 45.8 µM (top of the series)
Method in brief: as §3
Potency means the concentration at half of the fitted maximal effect.

Row | SMILES | Potency [1] | Potency [2] | Potency [3] | Potency [4] | Potency [5] | Potency [6] | Potency [7] | Potency [8] | Potency [9] | Potency [10] | Potency [11] | Potency [12] | Potency [13] | Potency [14] | Potency [15] | Potency [16] | Potency [17] | Potency [18] | Potency [19] | Potency [20]
1 | C#CCC(Cc1cnc2nc(N)nc(N)c2n1)c1ccc(C(=O)N[C@@H](CCC(=O)O)C(=O)O)cc1 (stereo partly drawn) | inactive | 46.9 nM (active) | inactive | 93.5 nM (active) | 66.2 nM (active) | 132 nM (active) | 11800 nM (active) | inactive | inactive | inactive | inactive | 105 nM (active) | inactive | 118 nM (active) | inactive | 18.7 nM (active) | 11.8 nM (active) | – | – | –
2 | COc1cccc2c1C(=O)c1c(O)c3c(c(O)c1C2=O)C[C@@](O)(C(=O)CO)C[C@H]3O[C@H]1C[C@H](N)[C@H](O)[C@H](C)O1 | 1320 nM (active) | 332 nM (active) | 1050 nM (active) | 118 nM (active) | 132 nM (active) | 372 nM (active) | 118 nM (active) | 743 nM (active) | 166 nM (active) | 1480 nM (active) | 52.6 nM (active) | 296 nM (active) | 148 nM (active) | 93.5 nM (active) | 296 nM (active) | 20.9 nM (active) | 20.9 nM (active) | 187 nM (active) | – | –
3 | C[C@@H](NCc1cc2ccccc2[nH]1)c1cccc2ccccc12 | inactive | inactive | – | 4690 nM (active) | inactive | – | – | – | inactive | – | inactive | – | – | inactive | – | – | inactive | inactive | – | –
4 | O=C(CCCCCCC(=O)Nc1cccnc1)NO | – | 16600 nM (active) | 4180 nM (active) | 833 nM (active) | 4180 nM (active) | 5900 nM (active) | 1660 nM (active) | 7430 nM (active) | 1870 nM (active) | 2960 nM (active) | 3320 nM (active) | 3720 nM (active) | – | 3720 nM (active) | 14800 nM (active) | 3320 nM (active) | 2640 nM (active) | 3320 nM (active) | 8330 nM (active) | 2350 nM (active)
5 | CCn1c(=O)c2c(nc(C=Cc3ccc(OC)c(OC)c3)n2C)n(CC)c1=O | inactive | – | – | – | inactive | inactive | inactive | 11800 nM (active) | inactive | 20900 nM (active) | – | inactive | – | – | inactive | 26400 nM (active) | – | inactive | – | –
